Screening data as filed in PubChem.
VP16 counter – counter-screen for ROR gamma inhibitors: Gal4-VP16 reporter; Drosophila S2 Gal4-VP16 UAS-luciferase, luminescence, 20 h; Potency, µM (titrated, usually from 53.6 µM), most hits filed as inhibitors; 310,000 compounds, 3.5% hits;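 note: Gal4-VP16 expression switched on by copper sulfate through the metallothionein promoter; nearly all actives have a fitted effect of over 50% in size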
RORgamma inh – inhibitors of mouse ROR gamma transcriptional activity; Drosophila S2 Gal4-RORgamma UAS-luciferase reporter, 20 h; Potency, µM (top dose mostly 53.6 µM), most hits filed as inhibitors; 310,000 compounds, 5.4% hits; note: nearly all actives have a fitted effect of over 60% in size
Target sequence (P51450 whole entry, looked up, the tested form may be a part): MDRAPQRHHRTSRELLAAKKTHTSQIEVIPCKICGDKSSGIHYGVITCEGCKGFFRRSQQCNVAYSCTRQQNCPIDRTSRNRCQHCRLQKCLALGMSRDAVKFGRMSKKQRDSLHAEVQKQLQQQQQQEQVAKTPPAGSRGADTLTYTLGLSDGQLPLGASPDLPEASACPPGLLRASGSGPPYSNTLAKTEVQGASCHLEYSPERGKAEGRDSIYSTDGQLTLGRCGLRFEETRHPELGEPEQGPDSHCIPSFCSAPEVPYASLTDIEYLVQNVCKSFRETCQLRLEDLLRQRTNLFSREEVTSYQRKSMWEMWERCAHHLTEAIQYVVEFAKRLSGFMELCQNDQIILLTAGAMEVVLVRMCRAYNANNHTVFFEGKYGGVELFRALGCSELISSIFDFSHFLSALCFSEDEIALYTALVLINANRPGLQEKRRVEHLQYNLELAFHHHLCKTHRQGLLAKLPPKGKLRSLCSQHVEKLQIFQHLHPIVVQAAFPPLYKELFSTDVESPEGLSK
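Stably transfected Drosophila Schneider cells are the test system, with ROR gamma fused to Gal4 and luciferase under UAS control; luminescence is read after 20 hr of 700 uM copper sulfate induction at ambient temperature.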
FBPA coupling cs – inhibits coupling enzyme system, counter-screen for aldolase hits. coupling enzyme system counterscreen, AmpLite Red fluorescence. activity change, negative = inhibition, % at 58.2 µM, hits read low. 290,000 compounds, 0.67% hits; in the data active = activity change below about -30%
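Activity here indicates interference with the coupling reaction, not aldolase inhibition. Compounds at 57.5 uM final met coupling enzymes for 10 min at RT; substrate and AmpLite Red detection followed, with a 525/598 nm fluorescence read after 20 min.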
ELG1 repair inh – ELG1-dependent DNA repair inhibition | HEK293T ELG1-luciferase reporter, luminescence, 16 h; DNA damage induced by 5-fluorouridine | Potency, µM (highest dose often 46.1 µM), actives largely listed as inhibitors | 330,000 compounds, 2.3% hits | AID 504467; note: nearly all actives have a fitted effect of over 55% in size
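Overnight (16 hr) co-exposure of 2,000 cells/well to 5-fluorouridine and compound at 37 °C preceded detection. Luciferase was quantified via ONE-Glo luminescence; loss of signal denotes inhibition.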
TSHR antag – antagonists of human thyroid stimulating hormone receptor. P16473. TSHR-expressing cells, TSH-stimulated cAMP HTRF, 2 h; stronger effect = lower value. activity change, negative = inhibition, % at 11.5 µM. 330,000 compounds, 0.2% hits;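 active = activity change below a set negative limit, meaning inhibition stronger than a set level, cut at about -70% in these data; inconclusive = activity change between two set negative limits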
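TSHR-expressing cells were treated with compounds, then stimulated with TSH at EC80 (4nM final) for 2 hours at 37 deg C. Cellular cAMP was measured by HTRF competition between lysate cAMP and cAMP-d2 for a cryptate-labelled anti-cAMP antibody.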
Numbers stand for hits; 0 = inactive; ? = inconclusive; - = not tested or not shown; [ ] = another dose, or the depositor's remark. Shown are actives, neighbours in structure and some others; about 8% of the full set was active somewhere. Unless noted, calls come from the whole dose curve; as a rule, active = well fitted curve in the direction sought with a large enough effect; inconclusive = small, poorly fitted or top-dose-only effect, or another doubt; inactive = no such curve, though single readings can be large; an effect the other way counts as inactive or inconclusive.

SMILES	VP16 counter	RORgamma inh	FBPA coupling cs	ELG1 repair inh	TSHR antag
O=C(c1ccccc1)N1CCN(c2nc3ccc([N+](=O)[O-])cc3s2)CC1	8.9µM	?	0	0	0
Cc1cccc(N2CCN(C(=O)c3ccc4c(c3)CCN4S(C)(=O)=O)CC2)c1C	0	0	-	?	0
CCOC(=O)N1CCN(CC(=O)Nc2c(C(=O)OC)[nH]c3ccc(Cl)cc23)CC1	7.9µM	?	0	?	0
Cc1cc(C)nc(SC2CC(=O)N(c3ccc(Cl)cc3)C2=O)n1 (stereo not given)	0	14.1µM	0	0	0
COc1ccc(Cn2nnnc2C(CC(C)C)N2CCN(c3ccccc3)CC2)cc1 (stereo not given)	0	0	0	?	-72
COc1ccc(CN2CCN(C(=O)c3c(-c4ccccc4)noc3C)CC2)cc1F	-	-	-	?	0
CCOc1cc(/C=C2\SC(=N)N(c3nccs3)C2=O)ccc1OCCN1CCOCC1	2.8µM	0.56µM	0	?	0
COC(=O)c1sc(NC(=S)NC(=O)c2cccc(Br)c2)nc1C	?	?	0	?	0
O=c1ccc2c(OCCCCc3ccccc3)c3ccoc3cc2o1	-	-	-	-	0
FC(F)(F)c1cc(CCN2C(=S)NC[C@@H]2c2ccccc2)cc(C(F)(F)F)c1	11.2µM	5.62µM	0	0	0
COc1ccc(N2CCN(C(=O)CSc3nnc4c(C)cc5ccccc5n34)CC2)cc1	0	0[10 µM]	0	23.1µM	0
COc1cc(-c2nc3ccccn3c2/N=C/c2cccc(F)c2)ccc1O	0	0	0	0	0
COc1ccc(C2C(O)C(c3c[nH]c4ccccc34)=NN2C(=O)CCl)cc1 (stereo not given)	10µM	13µM	0	8.2µM	0
CC(C)(C)OC(=O)NCc1ccc(CNC(=O)c2[nH]cnc2C(=O)NCC(=O)OCc2ccccc2)cc1	22.4µM	0	0	8.2µM	0
Cc1cc(C)cc(NC(=S)N2CCN(c3ncc(C(F)(F)F)cc3Cl)CC2)c1	0	3.5µM	0	0	0
C/C=C/c1ccc(OCC(=O)Nc2ccc(OC)c(OC)c2)c(OC)c1	0	0	0	16µM	0
Cc1cc(C)nc(SSc2nc(C)cc(C)n2)n1	6.31µM	5.62µM	0	0	0
COc1ccc(N2CCN(C(=O)CCC(=O)N3CC(C)Oc4ccc(C)cc43)CC2)cc1 (stereo not given)	0	?	0	?	0
CN1CCc2cc(O)c(O)cc2C1Cc1ccc(O)c(O)c1 (stereo not given)	0	0	0	-	-
CCSc1cnc(-c2ccccc2)n1CC	0	13µM	0	0	0
C=CCNC(=S)N1CCN(c2ncc(C(F)(F)F)cc2Cl)CC1	0	0	0	?	0
CCN(CC)S(=O)(=O)c1ccc(NC(=S)NC(=O)C2CCC2)cc1	-	-	0	?	0
O=C(CCCCCn1c(=S)[nH]c2ccc(N3CCOCC3)cc2c1=O)NCc1ccccc1	?	0	0	0	0
COc1ccc(C)cc1S(=O)(=O)N1CCC(C(=O)NC2CCCC2)CC1	0	0	-	0	0
CC12CCC(=O)N1C(C(=O)NNC(=O)c1ccccc1)CS2 (stereo not given)	-	-	-	?	0
SMILES	VP16 counter	RORgamma inh	FBPA coupling cs	ELG1 repair inh	TSHR antag
Cc1cccc(NC2=C(Cl)C(=O)OC2OC(C)C)c1 (stereo not given)	0	0	0	0	0
O=C(NC(NC(=S)Nc1cccc(C(=O)O)c1)C(Cl)(Cl)Cl)OCc1ccccc1 (stereo not given)	0	0	0	0	0
O=C(Nc1ccccc1Cl)c1ccc([N+](=O)[O-])o1	16µM	10µM	0	?	0
COc1ccc(C2c3ccc(O)cc3Oc3ncn4nc(-c5ccccn5)nc4c32)cc1 (stereo not given)	0	0	0	?	0
Nc1nc(Cl)nc2c1ncn2[C@@H]1O[C@H](COP(=O)(O)OP(=O)(O)OP(=O)(O)O)[C@@H](O)[C@H]1O	-	-	-	-	0
COCCCNC(=O)/C(C#N)=C/c1c(N2CCN(c3ccccc3)CC2)nc2c(C)cccn2c1=O	0	0	0	20.6µM	0
COc1cnc(-c2ccccc2)nc1Oc1ccccc1C	0	0	0	?	0
COc1cccc(C2=NOC(C(=O)Nc3cc(C)nn3-c3ccccc3)C2)c1OC (stereo not given)	0	0	0	23µM	0
Oc1[nH]c2ccccc2c1N=NC(=S)N1CCOCC1	2.8µM	0.1µM	0	?	0
CCOc1ccc(Nc2nc(N)nc(CN3CCN(c4ccccc4F)CC3)n2)cc1	0	11.2µM	0	16.4µM	0
CCN(CC)C(=O)c1ccc2c(=O)n(Cc3cccc(Br)c3)c(=S)[nH]c2c1	13µM	7.1µM	0	?	0
COC(=O)c1ccc(C(NC(=O)OCc2ccccc2)/C(C)=C/[C@@H](C)C(=O)Nc2ccc(OC)cc2)cc1 (stereo not given in full)	0	?	0	-	-
O=C(Nc1ccc(-c2csc(Nc3cccc(C(F)(F)F)c3)n2)cc1)c1ccccc1	0	0	0	11.6µM	0
CC[C@H](C)[C@H](NC(=O)[C@@H]1CCCN1C(=O)[C@H](Cc1cnc[nH]1)NC(=O)[C@@H](NC(=O)[C@H](Cc1ccc(O)cc1)NC(=O)[C@@H](NC(=O)[C@H](CCCN=C(N)N)NC(=O)CNC)C(C)C)[C@@H](C)CC)C(=O)O	0	0	0	-	-
O=C(N/N=C1\C/C(=N\NC(=O)c2ccncc2)c2ccccc21)c1ccncc1	?	?	-33.9	0	0
Cc1noc(C)c1COC(=O)c1csc2c1CCCC2	-	-	-	0	0
CC1=NOC(=O)/C1=C/c1ccc(O)c(Cl)c1	16µM	11µM	0	0	0
COc1ccc(NC(=S)N2CCC(C(=O)c3ccc(OC)cc3)CC2)cc1	0	0	0	23.1µM	0
O=C(N/N=C/c1ccc(Cl)cc1Cl)c1ccncc1	0	0	0	0	0
Cc1ccc(Sc2ccc(NC(=O)CCl)cc2)c(C)c1	5.01µM	2.82µM	0	?	0
Cc1cc(C(C)(C)C)cc(C)c1CCNC(=O)c1ccc[n+]([O-])c1	0	0	0	?	0
Cc1cccc(CS(=O)(=O)c2ncc(Cl)c(C(=O)Nc3nnc(C(C)C)s3)n2)c1	?	0.022µM	-	?	-74
COc1ccc(C2c3ccc4ccccc4c3Oc3ncn(CCO)c(=N)c32)cc1 (stereo not given)	?	?	0	0	0
N/C(Cc1cccc2ccccc12)=N\OC(=O)Cc1cccs1	0	0	-39.6	?	0
Cc1nn(C(=O)c2cc([N+](=O)[O-])ccc2Cl)c(C)c1Br	0	0	0	0	0
SMILES	VP16 counter	RORgamma inh	FBPA coupling cs	ELG1 repair inh	TSHR antag
CCN(CC(=O)Nc1ccccc1Br)Cc1nc2ccccc2c(=O)[nH]1	?	11.2µM	0	?	0
CCCCC(=O)Nc1nc(C)c(-c2csc(Nc3cc(Cl)ccc3OC)n2)s1	0	0	0	?	0
COc1ccc(C(=O)NC(=S)NCc2cccnc2)cc1OC	0	0	0	0	0
C=CCc1ccc(OCCOCCN(C)C)c(OC)c1	0	0	0	0	0
Nc1c(-c2ccccc2)cnn1-c1ccc(C(=O)O)cc1	?	10µM	0	?	0
N/C(=N\OC(=O)CC1CCCCC1)c1ccc([N+](=O)[O-])cc1	35.5µM	0	0	0	0
O=C(NNC(=S)Nc1ccccc1Cl)c1ccccc1Cl	0	0	-	0	0
c1ccc(-c2nc(-c3cccs3)c(NC3CCCCC3)o2)cc1	0	0	0	-	-
CC(SC1=NCCS1)C(=O)Nc1nnc(-c2ccc(Cl)cc2)s1 (stereo not given)	8.91µM	5.01µM	0	?	0
C/C(=N/Oc1nc(C)cc(C)n1)c1ccc(Cl)cc1Cl	?	10µM	0	0	0
